Source: PubChem BioAssay (Tox21)
Several values for one entry are separate records, joined by “and”; a condition that tells them apart may be missing. Identical values can stand only once. Records with an inconclusive call do not appear. The source holds several records for some structures; these can differ, active in one and inactive in another. Activity calls are given as the source filed them. Unless noted, calls follow the shape of the dose curve; as a rule, active = well fitted curve in the direction sought with a large enough effect in the repeat runs; inconclusive = weak or mixed curves; inactive = no such curve, though single readings can be large; an effect the other way counts as inactive or inconclusive.

How the values were obtained:
[1] = qHTS assay to identify small molecule agonists of the sonic hedgehog signaling (Shh) pathway (AID 1259368; calls by dose curve; also: series mostly up to about 92 µM; nearly all actives have a fitted effect of over 15% in size)
Procedure, shortened: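 NIH/3T3-derived 3T3Gli1-Luc cells carrying a stably integrated Gli1 response element–firefly luciferase reporter were plated, left 4 hr at 37 C, then given compounds in DMSO for 24 hr. Luminescence was read 30 min after adding luciferase reagent.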

[2] = molecular target: Estrogen receptor beta (Homo sapiens) (UniProt Q92731); assay: qHTS assay to identify small molecule agonists of the estrogen receptor beta (ER-beta) signaling pathway (AID 1259377; active = well fitted activation curve with a large enough effect in the signal ratio in the repeat runs, not every such curve was filed as active; the % refers to the signal ratio; also: potency is read from the fitted curve at half-maximal effect)
Sequence of Estrogen receptor beta (Homo sapiens) (Q92731 whole entry, looked up): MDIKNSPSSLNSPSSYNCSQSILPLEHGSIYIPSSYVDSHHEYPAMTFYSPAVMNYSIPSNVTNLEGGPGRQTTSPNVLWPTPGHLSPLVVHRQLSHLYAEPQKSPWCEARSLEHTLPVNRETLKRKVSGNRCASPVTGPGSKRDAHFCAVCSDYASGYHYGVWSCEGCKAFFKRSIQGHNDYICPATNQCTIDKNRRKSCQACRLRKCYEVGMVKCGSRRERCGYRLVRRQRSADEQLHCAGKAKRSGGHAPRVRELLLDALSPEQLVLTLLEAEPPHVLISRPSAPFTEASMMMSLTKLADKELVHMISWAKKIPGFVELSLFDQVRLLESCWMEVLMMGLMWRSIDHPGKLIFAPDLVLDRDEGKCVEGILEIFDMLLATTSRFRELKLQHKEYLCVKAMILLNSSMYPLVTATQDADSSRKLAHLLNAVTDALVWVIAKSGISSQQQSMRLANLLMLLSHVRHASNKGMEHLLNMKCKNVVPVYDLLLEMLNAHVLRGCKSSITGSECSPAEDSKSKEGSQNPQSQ
Procedure, shortened: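 Ratiometric beta-lactamase FRET read-out came after 2 h substrate loading at room temperature. It followed 16 h compound treatment at 37C of GripTite HEK293T cells carrying a UAS-bla reporter, plated in 2% charcoal-stripped FBS medium.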

[3] = molecular target: Estrogen receptor beta (Homo sapiens) (UniProt Q92731); assay: qHTS assay to identify small molecule antagonists of the estrogen receptor beta (ER-beta) signaling pathway (AID 1259378; active = well fitted inhibition curve with a large enough effect in the signal ratio in the repeat runs, not every such curve was filed as active; the % refers to the signal ratio)
Procedure, shortened: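 ER-beta-UAS-bla HEK293T cells in 2% charcoal-stripped FBS medium treated with compound plus 1nM final 17-beta-estradiol for 16 hr at 37C. Beta-lactamase reporter read by FRET substrate fluorescence after 2 hours at room temperature.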

[4] = qHTS assay to identify small molecule agonists of the androgen receptor (AR) signaling pathway in the presence of an antagonist - cell viability counter screen (AID 1259379); also: nearly all actives have a fitted effect of over 25% in size; also: potency is read from the fitted curve at half-maximal effect; as to activity change, negative = cytotoxicity: series mostly up to about 92 µM
Procedure, shortened: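 MDA-kb2 human breast carcinoma cells (stable MMTV-luciferase, AR/GR responsive) were seeded 3,000 cells/well, pre-incubated 5 hr at 37C without CO2, then given 3.0uM nilutamide and compounds at 15 concentrations for 16 hr. Viability was read by CellTiter-Fluor fluorescence.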

[5] = qHTS assay to identify small molecule agonists of the estrogen receptor beta (ER-beta) signaling pathway - cell viability counter screen (AID 1259380); also: nearly all actives have a fitted effect of over 30% in size
Procedure, shortened: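 ER-beta-UAS-bla HEK293T cells in medium with 2% charcoal-stripped FBS were preincubated 6 hr at 37C, dosed with compound in DMSO for 16 hr, then after the bla read, CellTiter-Glo was added for 30 min at room temperature; luminescence recorded.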

[6] = molecular target: Androgen receptor (Homo sapiens) (UniProt P10275); assay: qHTS assay to identify small molecule agonists of the androgen receptor (AR) signaling pathway in the presence of an antagonist (AID 1259381; calls by dose curve; also: nearly all actives have a fitted effect of over 15% in size)
Sequence of Androgen receptor (Homo sapiens) (P10275 whole entry, looked up): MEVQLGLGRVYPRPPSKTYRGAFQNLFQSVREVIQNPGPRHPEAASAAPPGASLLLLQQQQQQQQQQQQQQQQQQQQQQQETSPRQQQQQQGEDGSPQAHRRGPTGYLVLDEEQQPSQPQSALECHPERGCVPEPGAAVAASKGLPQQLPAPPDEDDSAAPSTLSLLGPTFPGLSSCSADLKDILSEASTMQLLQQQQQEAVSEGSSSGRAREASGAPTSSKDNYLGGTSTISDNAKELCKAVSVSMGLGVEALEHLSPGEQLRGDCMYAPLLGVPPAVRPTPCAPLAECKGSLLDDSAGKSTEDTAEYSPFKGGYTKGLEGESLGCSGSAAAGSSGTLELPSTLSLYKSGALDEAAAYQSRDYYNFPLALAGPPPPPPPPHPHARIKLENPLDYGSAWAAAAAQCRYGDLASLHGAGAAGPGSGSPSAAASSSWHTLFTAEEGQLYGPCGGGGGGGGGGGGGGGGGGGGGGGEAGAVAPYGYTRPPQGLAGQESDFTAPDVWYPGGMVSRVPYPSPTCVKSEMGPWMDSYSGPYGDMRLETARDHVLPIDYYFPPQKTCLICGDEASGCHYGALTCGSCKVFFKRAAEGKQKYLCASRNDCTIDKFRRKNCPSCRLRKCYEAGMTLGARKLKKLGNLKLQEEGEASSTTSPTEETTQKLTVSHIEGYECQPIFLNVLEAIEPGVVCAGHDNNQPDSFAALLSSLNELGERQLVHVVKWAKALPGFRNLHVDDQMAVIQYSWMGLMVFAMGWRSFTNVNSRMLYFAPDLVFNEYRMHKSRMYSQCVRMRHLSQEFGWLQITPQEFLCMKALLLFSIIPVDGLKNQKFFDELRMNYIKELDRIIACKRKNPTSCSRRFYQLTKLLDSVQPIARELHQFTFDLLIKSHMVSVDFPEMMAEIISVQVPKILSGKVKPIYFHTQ
Procedure, shortened: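 MDA-kb2 human breast carcinoma cells carrying an MMTV-luciferase reporter (AR- and GR-responsive) were treated with compounds at 15 concentrations plus 3.0uM final nilutamide for 16hr at 37C without CO2; luminescence was read after ONE-Glo addition.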

[7] = qHTS assay to identify small molecule antagonists of the estrogen receptor beta (ER-beta) signaling pathway - cell viability counter screen (AID 1259382); also: series mostly up to about 92 µM; nearly all actives have a fitted effect of over 55% in size
Procedure, shortened: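 ER-beta-UAS-bla HEK293T cells (2,000/well, 2% charcoal-stripped FBS) were pre-incubated 6 hr at 37C, then given compound plus 1nM final 17-beta-estradiol for 16 hr. Viability was read in the same wells by CellTiter-Glo luminescence after 30 min at room temperature.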

[8] = molecular target: Estrogen receptor (Homo sapiens) (UniProt P03372); assay: qHTS assay to identify small molecule agonists of the estrogen receptor alpha (ER-alpha) signaling pathway in the presence of an antagonist (AID 1259383; calls by dose curve; also: nearly all actives have a fitted effect of over 15% in size; also: potency is read from the fitted curve at half-maximal effect; as to activation: top concentration of the series differs between compounds)
Sequence of Estrogen receptor (Homo sapiens) (P03372 whole entry, looked up): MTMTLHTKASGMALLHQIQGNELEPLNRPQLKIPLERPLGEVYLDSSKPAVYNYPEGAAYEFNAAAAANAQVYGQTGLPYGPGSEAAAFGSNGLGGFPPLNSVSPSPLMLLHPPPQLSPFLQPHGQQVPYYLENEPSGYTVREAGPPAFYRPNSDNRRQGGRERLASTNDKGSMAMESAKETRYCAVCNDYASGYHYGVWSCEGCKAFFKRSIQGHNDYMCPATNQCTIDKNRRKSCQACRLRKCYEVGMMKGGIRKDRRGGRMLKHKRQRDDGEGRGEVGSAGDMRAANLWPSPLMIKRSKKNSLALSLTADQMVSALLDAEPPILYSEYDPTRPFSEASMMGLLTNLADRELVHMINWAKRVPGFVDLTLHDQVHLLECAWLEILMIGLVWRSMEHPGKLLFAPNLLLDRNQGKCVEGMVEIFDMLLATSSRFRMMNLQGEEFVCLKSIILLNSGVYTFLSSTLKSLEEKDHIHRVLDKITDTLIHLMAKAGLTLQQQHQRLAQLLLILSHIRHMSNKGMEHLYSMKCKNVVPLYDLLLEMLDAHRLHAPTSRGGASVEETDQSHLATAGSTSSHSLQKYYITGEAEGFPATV
Procedure, shortened: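 VM7Luc4E2 cells (endogenous full-length ER-alpha, 4×ERE-luciferase) were precultured 5 days in phenol red-free medium with 10% charcoal-stripped FBS, given 10.0nM ICI-182,780 (final), then treated with compounds at 15 concentrations for 22hr at 37C; luminescence read with ONE-Glo.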

[9] = qHTS assay to identify small molecule agonists or antagonists of the thyroid stimulating hormone receptor (TSHR) signaling pathway - wild type cell line counter screen (AID 1259384; calls by dose curve)
Procedure, shortened: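 Wild-type Hek293 cells, 800/well, 18 h at 37C, then compound with Ro20-1724 for 30 min RT. cAMP by HTRF (cAMP-d2/anti-cAMP cryptate), 1 h RT, fluorescence read. 15 concentrations, triplicates.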

[10] = qHTS assay to identify small molecule antagonists of the sonic hedgehog signaling (Shh) pathway (AID 1259369; calls by dose curve; also: nearly all actives have a fitted effect of over 45% in size)
Procedure, shortened: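 NIH/3T3-derived 3T3Gli1-Luc cells with stably integrated Gli1-Luc reporter were preincubated 4hr at 37 C, then given compounds in DMSO plus Shh conditioned medium and incubated 24hr. Firefly luciferase luminescence read after 30min reagent at room temperature.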
% is scaled to controls: 0 for no effect and ±100 for the full control effect.

CCC1(c2ccccc2)CCC(=O)NC1=O (configuration not stated)
inactive: outcome [1] | Potency [2] | outcome [3] | Potency [4] | Potency [5] | Potency [6] | Potency [7] | Potency [8] | outcome [9]

Cl/C=C/CCl
inactive: outcome [1] | Potency [2] | outcome [3] | Potency [4] | Potency [5] | Potency [7] | outcome [9]

CCc1ccc(C2CCNCC2)cc1
inactive: outcome [1] | Potency [2] | outcome [3] | Potency [4] | Potency [5] | Potency [6] | Potency [7] | Potency [8] | outcome [9]

CCNc1nc(NCC)nc(SC)n1
inactive: outcome [1] | Potency [2] | outcome [3] | Potency [4] | Potency [5] | Potency [7] | Potency [8] | outcome [9]

CN(CCO)CCO
inactive: outcome [1] | Potency [2] | outcome [3] | Potency [4] | Potency [5] | Potency [7] | Potency [8] | outcome [9]

ClCCCCCCCl
inactive: outcome [1] | Potency [2] | outcome [3] | Potency [4] | Potency [5] | Potency [7] | outcome [9]

CC1NCCOC1c1ccccc1 (configuration not stated)
inactive: outcome [1] | Potency [2] | outcome [3] | Potency [4] | Potency [5] | Potency [7] | Potency [8] | outcome [9]

CN1COCN(Cc2cnc(Cl)s2)/C1=N\[N+](=O)[O-]
inactive: outcome [1] | Potency [10] | Potency [4] | Potency [5] | Potency [7] | outcome [9]

Cc1cc(OC(=O)N(C)C)nn1C(=O)N(C)C
inactive: outcome [1] | Potency [2] | outcome [3] | Potency [4] | Potency [5] | Potency [7] | Potency [8] | outcome [9]

CCNc1nc(Cl)nc(NC(C)(C)C)n1
inactive: outcome [1] | outcome [3] | Potency [4] | Potency [5] | Potency [6] | Potency [7]
active: Potency [2] 27.3 µM

C=C(Cl)CSC(=S)N(CC)CC
inactive: outcome [1] | Potency [2] | outcome [3] | Potency [4] | Potency [5] | Potency [7]

C/C(=N\NC(=O)Nc1cc(F)cc(F)c1)c1ncccc1C(=O)O
inactive: outcome [1] | Potency [2] | outcome [3] | Potency [4] | Potency [5] | Potency [7] | Potency [8] | outcome [9]

CCCOC(=O)Cc1ccc(OCC(=O)N(CC)CC)c(OC)c1
inactive: outcome [1] | Potency [2] | outcome [3] | Potency [4] | Potency [5] | Potency [7] | outcome [9]

Cc1ccc(Cl)c(O)c1
inactive: outcome [1] | Potency [4] | Potency [5] | Potency [7] | Potency [8] | outcome [9]

CC(Cl)(Cl)Cl
inactive: outcome [1] | Potency [4] | Potency [5] | Potency [7] | outcome [9]

C[C@H]1CCCC(=O)CCC/C=C/c2cc(O)cc(O)c2C(=O)O1
active: Potency [8] 41.7 nM and 56.3 nM
46.8 µM (active) and inactive: Potency [4]
inactive: outcome [1] | Potency [5] | Potency [6] | Potency [7]

O=c1[nH]oc2c1CCNC2
inactive: outcome [1] | Potency [2] | outcome [3] | Potency [4] | Potency [7] | Potency [8] | outcome [9]

NC(=O)CS(=O)C(c1ccccc1)c1ccccc1 (configuration not stated)
inactive: outcome [1] | Potency [2] | outcome [3] | Potency [4] | Potency [7] | Potency [8] | outcome [9]

CON(C)C(=O)Nc1ccc(Br)c(Cl)c1
inactive: outcome [1] | outcome [3] | Potency [4] | Potency [7] | outcome [9]

COc1ccc2c(C(=O)c3ccc(Cl)cc3)c(C)n(CC(=O)O)c2c1
inactive: outcome [1] | Potency [2] | Potency [4] | Potency [5] | Potency [7]

C[C@@H](N)[C@@H](O)c1ccccc1
inactive: outcome [1] | Potency [4] | Potency [5] | Potency [7] | outcome [9]

O=CCCl
inactive: outcome [1] | outcome [3] | Potency [4] | Potency [7] | Potency [8] | outcome [9]

O=C(CCl)NCO
inactive: outcome [1] | Potency [4] | Potency [5] | Potency [7] | Potency [8] | outcome [9]

CC1N=C(N)OC1c1ccccc1 (configuration not stated)
inactive: outcome [1] | Potency [2] | Potency [4] | Potency [7] | Potency [8] | outcome [9]

CC(C)(C)NC[C@H](O)c1ccc(O)cc1Cl
inactive: outcome [1] | Potency [4] | Potency [5] | Potency [7]

COc1cc(CC(C)N)cc(OC)c1OC (configuration not stated)
inactive: outcome [1] | Potency [2] | Potency [4] | Potency [5] | Potency [7] | Potency [8] | outcome [9]

O=[N+]([O-])CCO
inactive: outcome [1] | Potency [4] | Potency [5] | Potency [7] | Potency [8]

C=C(Cl)CCl
inactive: outcome [1] | Potency [2] | Potency [4] | Potency [5] | Potency [7] | Potency [8] | outcome [9]

CON(C)C(=O)Nc1ccc(Br)cc1
inactive: outcome [1] | Potency [4] | Potency [5] | Potency [7] | outcome [9]

C[C@H](N)C(=O)c1ccccc1
inactive: outcome [1] | Potency [2] | Potency [4] | Potency [5] | Potency [6] | Potency [7] | Potency [8] | outcome [9]

CCC(=O)OC1(c2ccccc2)CCN(C)CC1
inactive: outcome [1] | Potency [4] | Potency [5] | Potency [7] | outcome [9]

CN(C)C1CCCCC1
inactive: outcome [1] | Potency [4] | Potency [5] | Potency [7] | Potency [8]

CCOc1cc(OP(=S)(OC)OC)nc(CC)n1
inactive: outcome [1] | Potency [2] | outcome [3] | Potency [4] | Potency [7] | Potency [8] | outcome [9]

N#CN=C1SCCN1Cc1ccc(Cl)nc1
inactive: outcome [1] | Potency [4] | Potency [5] | Potency [7] | Potency [8] | outcome [9]

CCSC(=O)Cl
inactive: Potency [2] | outcome [3] | Potency [4] | Potency [6] | Potency [7] | Potency [8] | outcome [9]

Cc1ccc(-c2nc3ccc(C)cn3c2CC(=O)N(C)C)cc1
inactive: outcome [1] | Potency [4] | Potency [7] | Potency [8] | outcome [9]

C#CCOC(=O)/C=C(C)/C=C/CC(C)CCCC(C)C (configuration not stated)
inactive: outcome [1] | Potency [4] | Potency [5] | Potency [8] | outcome [9]

[O-][Br+2]([O-])O
inactive: outcome [1] | Potency [5] | Potency [6] | Potency [7] | Potency [8] | outcome [9]

CNC(=O)Oc1cc(C)c(N(C)C)c(C)c1
inactive: outcome [1] | outcome [3] | Potency [4] | Potency [5] | Potency [7] | outcome [9]

COC1=CC(=O)O[C@@H](/C=C/c2ccccc2)C1
inactive: Potency [2] | Potency [4] | Potency [7] | outcome [9]

CC#Cc1cc(C)nc(Nc2ccccc2)n1
inactive: Potency [2] | Potency [4] | Potency [7] | Potency [8] | outcome [9]

Cc1cccc2sc3nncn3c12
inactive: outcome [1] | Potency [4] | Potency [5] | Potency [7] | Potency [8] | outcome [9]

Brc1c(Br)c(Br)c(Br)c(Br)c1Br
inactive: activity change [1] -2.81% [at 8.39 µM] | activity change, negative = cytotoxicity [4] 0.311% [at 8.39 µM] | activity change, negative = cytotoxicity [5] -3.01% [at 8.39 µM] | activity change, negative = cytotoxicity [7] -0.381% [at 8.39 µM] | activation [8] -2.37% [at 8.39 µM] | cAMP activity change [9] 7.95% [at 8.39 µM]

CC[C@H](O)C(C[C@H](C)N(C)C)(c1ccccc1)c1ccccc1
inactive: outcome [1] | Potency [2] | outcome [3] | Potency [4] | Potency [8] | outcome [9]

O=C(NC(=O)c1c(F)cccc1F)Nc1cc(Cl)c(F)c(Cl)c1F
inactive: outcome [1] | Potency [4] | Potency [5] | Potency [7] | Potency [8] | outcome [9]

c1ccc2c(c1)CCNC2
inactive: outcome [1] | Potency [2] | outcome [3] | Potency [4] | Potency [5] | Potency [7] | outcome [9]

C[C@]12C=CC(=O)C=C1CC[C@@H]1[C@@H]2CC[C@@]2(C)[C@H]1CC[C@]2(C)O
active: Potency [8] 2.98 µM
inactive: outcome [1] | Potency [4] | Potency [7] | outcome [9]

Oc1ccc(Cc2ccc(O)cc2)cc1
active: Potency [2] 5.49 µM | Potency [8] 30.9 µM
inactive: outcome [1] | Potency [4] | Potency [5] | Potency [7] | outcome [9]

CCC1(c2cccc(O)c2)CCCCN(C)C1 (configuration not stated)
inactive: outcome [1] | Potency [4] | Potency [5] | Potency [7] | outcome [9]
